# HT1080 IDH1KD tx: qHTS for induction of synthetic lethality in tumor cells producing 2HG: qHTS for the HT-1080-IDH1KD cell line. 360,000 compounds, 2% hits. Potency, µM (doses to about 46.1 µM), for inactives: at the highest dose activity, negative = toxicity, actives largely listed as cytotoxic. HT-1080 IDH1 knockdown viability, ATP luminescence, 48 h;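 note: 0% = DMSO wells and -100% = cell-free medium wells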
#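 IDH1KD HT-1080 cells, 750/well, RPMI + 5% FBS; compound pinned after 2 h settling; 48 h, 37 °C; CellTiter-Glo luminescence; % activity normalised to DMSO and no-cell wells; curves fitted, classed by r2 and efficacy.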
# KB-3-1 cytotox: qHTS assay for MDR1-selective chemotherapeutics: Primary screen using the parental adenocarcinoma cell KB-3-1; KB-3-1 viability, CellTiter-Glo ATP luminescence, 72 h; Potency, µM (highest dose often 46.1 µM), usual class: cytotoxic; 400,000 compounds, 1.4% hits; note: nearly all actives have a fitted effect of over 60% in size
#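 Here the drug-naive KB-3-1 line serves as comparator for MDR sub-line selectivity; cells received compound titrations, 72 h at 37 °C, then CellTiter-Glo readout.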
# DT40 TDP1 no CPT: qHTS for Inhibitors of human tyrosyl-DNA phosphodiesterase 1 (TDP1): qHTS in cells in absence of CPT. 420,000 compounds, 15% hits. AID 686978, 2013. Potency, µM (top dose mostly 46.2 µM), for inactives: at the highest dose activity change, negative = growth inhibition, hits mostly inhibitors. DT40 Tdp1-/- hTDP1 cells, no CPT, ATP luminescence, 48 h; note: nearly all actives have a fitted effect of over 55% in size
#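 Growth kinetics read by CellTiter-Glo luminescence after ≥48 hr at 37 °C. Cells: DT40 Tdp1-/- stably carrying human TDP1, 400 per well, compound exposure in the absence of CPT (DMSO vehicle).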
# DT40 TDP1 CPT: qHTS for Inhibitors of human tyrosyl-DNA phosphodiesterase 1 (TDP1): qHTS in cells in presence of CPT; AID 686979, 2013; 420,000 compounds, 12% hits; Potency, µM (highest dose often 46.2 µM), without a hit: top-dose activity change, negative = growth inhibition, actives largely listed as inhibitors; chicken DT40 Tdp1-/-;hTDP1 cells + 20 nM CPT, ATP luminescence, 48 h; note: nearly all actives have a fitted effect of over 55% in size
#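 Chicken DT40 Tdp1-/- cells stably complemented with human TDP1 were seeded at 400 cells/well in medium containing 20 nM camptothecin, exposed to pin-transferred compounds, and grown at 37 °C for at least 48 hr. Viability was read as ATP luminescence.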
# KB-V1 MDR tox: qHTS assay for MDR1-selective chemotherapeutics: Primary screen using the drug-selected MDR subline cells KB-V1. KB-V1 MDR cells viability, CellTiter-Glo, 72 h. Potency, µM (titrated, usually from 46.1 µM), hits mostly cytotoxic. 400,000 compounds, 3.4% hits; note: nearly all actives have a fitted effect of over 60% in size
#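 Luminescent ATP read-out (CellTiter-Glo, 10 min) measures survival of drug-selected KB-V1 MDR cells after 72 h, 37 degrees C compound exposure. Medium: phenol-red-free DMEM, 10% FBS. Values from fitted concentration-response curves.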
# HT1080NT lethal: qHTS for induction of synthetic lethality in tumor cells producing 2HG: qHTS for the HT-1080-NT fibrosarcoma cell line; Potency, µM (titrated, usually from 46.1 µM), for the others: at the highest dose activity, negative = less viability, usual class: cytotoxic; 360,000 compounds, 1.6% hits; HT-1080-NT fibrosarcoma viability, CellTiter-Glo ATP luminescence, 48 h;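 note: NT is the 2HG producing partner of a matched IDH1 knockdown line; 0% = DMSO-treated cells and -100% = media-only wells without cells; nearly all actives have a fitted effect of over 55% in size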
#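 Compounds were tested in concentration-response format on HT-1080-NT cells for 48 hours at 37 degrees C. Cell viability came from CellTiter-Glo luminescence; curves were classified by r2, response magnitude and activity.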
# * hit, by the source's call; i = inactive; ? = inconclusive; / = no result shown; [ ] = another dose, or the depositor's remark. In the library only some 19% were active in any assay of this set; here they are far more common. Calls come from the whole dose curve; as a rule, active = well fitted curve in the direction sought with a large enough effect; inconclusive = small, poorly fitted or top-dose-only effect, or another doubt; inactive = no such curve, though single readings can be large; an effect the other way counts as inactive or inconclusive. Unless noted, % is set by controls: 0 for no effect and ±100 for the full control effect; potency is the fitted concentration of half-maximal effect.
SMILES,HT1080 IDH1KD tx,KB-3-1 cytotox,DT40 TDP1 no CPT,DT40 TDP1 CPT,KB-V1 MDR tox,HT1080NT lethal
COc1ccc(N2CC(C(=O)N/N=C/c3ccc(C)cc3)CC2=O)cc1 (configuration not stated),2.3µM*,1.8µM*,1.6µM*,1.3µM*,1.5µM*,3.3µM*
COc1ccc(CN(C)C(=O)c2ccc(NS(=O)(=O)c3ccccc3)cc2)c(OC)c1,-1%,i,?,?,i,-24%
COC(=O)c1ccc(NC(=O)N2CCc3c([nH]c4ccccc34)C2c2ccc(C)cc2)cc1 (configuration not stated),/,/,5.8µM*,?,/,/
CCc1sc(C(=O)NCCc2ccc(S(N)(=O)=O)cc2)cc1Br,-14%,i,16µM*,?,i,-7%
CC1(C(=O)Nc2cnc3ccccc3c2)CCN1Cc1ccccc1OC(F)F (configuration not stated),?,i,16µM*,23µM*,?,?
COC(=O)c1ccc(Cl)cc1NC(=O)Nc1nnc(N2CCCC2)s1,/,i,-13%,2%,i,/
CCOc1ccc(OCCC(=O)OCC(=O)N(CC)c2c(N)n(Cc3ccccc3)c(=O)[nH]c2=O)cc1,-7%,i,?,?,?,3%[9.24 µM]
O=C(NCc1ccccn1)c1cc(-c2ccc(Br)cc2)nc2ccccc12,12%,i,13µM*,?,2.6µM*,9%
COc1cccc(C(O)c2ncc(-c3ccc(C(F)(F)F)cc3)[nH]2)c1 (configuration not stated),-18%,i,?,?,i,-14%
CCc1ccc(-n2c(=O)c3ccc(C(=O)NCCc4ccccc4)cc3n(CC(N)=O)c2=O)cc1,14%,i,21µM*,?,?,11%
Cc1ccc(-n2c(=O)[nH]c3cc(C(=O)NCc4ccccc4)ccc3c2=O)cc1,/,i,-4%,-8%,?,/
O=C(N/N=C/c1cn(-c2ccccc2)nc1-c1cccnc1)c1ccccc1,?,i,23µM*,23µM*,i,-25%
O/C=c1\ccc2cccc3nc(C(F)(F)F)nc1c23,-9%,i,21µM*,10µM*,i,-25%
CCCC(=O)O/N=C(\c1ccccc1)c1ccncc1,8%,i,-6%,-5%,i,8%
CCc1ccc(CNC(=O)c2cnc3sc(N4CCCCC4)nn3c2=O)cc1,/,i,-16%,-21%,?,/
COc1ccc(OC)c(/C=C/c2nc3ccccc3c(=O)n2-c2ccc(F)c(Cl)c2)c1,/,?,?,?,i,/
CCN1C(=O)N2C[C@H]3CON(C)[C@H]3C[C@H]2c2ccccc21,15%,i,-1%,-12%,i,10%
CC1C(=O)N(Cc2cn(Cc3ccco3)nn2)CCS(=O)(=O)N1Cc1ccc(-c2ccc(F)nc2)cc1 (configuration not stated),0%,?,?,-27%,i,-3%
CCn1c(-c2cc(-c3ccccc3)sc2N)n[nH]c1=S,-5%,i,8.2µM*,?,i,-15%
Cc1ccc(SC(=O)c2c([N+](=O)[O-])c(C)nn2C)cc1,?,i,15µM*,18µM*,i,?
CCC(CC)Nc1ccc(C(CC(N)=O)NC(=O)c2ccccc2)cc1[N+](=O)[O-] (configuration not stated),11%,i,15µM*,16µM*,i,14%
CCc1ccc(-n2c(=O)c3c4c(sc3n(CC(=O)N3CCC(C)CC3)c2=O)CCC4)cc1,/,i,-5%,3%,i,/
Cc1[nH]c2ccccc2c1/C=N/NC(=O)c1cccc([N+](=O)[O-])c1,-3%,i,?,-17%,i,0%
Fc1ccc(Cn2cccc2C2=NC(c3ccccc3)CO2)cc1 (configuration not stated),5%,i,4%,-25%,i,0%
FC(F)(F)c1cc(CN2CC3(CCNCC3)C2)cc(C(F)(F)F)c1,/,/,7.3µM*,18µM*,/,/
SMILES,HT1080 IDH1KD tx,KB-3-1 cytotox,DT40 TDP1 no CPT,DT40 TDP1 CPT,KB-V1 MDR tox,HT1080NT lethal
O=S(=O)(NCC1CCCO1)c1ccc(Cl)c2ccccc12 (configuration not stated),0%,i,?,?,?,1%
CC(C)(C)NC(=O)NC(=O)CN1C(=O)NC(c2ccccc2)(c2ccccc2)C1=O,-11%,i,26µM*,?,i,-15%
CCOc1ccccc1CNC(=O)C1CCN(S(=O)(=O)c2ccc3c(ccn3C)c2)CC1,/,i,?,?,i,/
COc1cc(OC)cc(C(=O)NCC(=O)NCc2ccccn2)c1,1%,i,8%,-2%,i,2%[9.24 µM]
O=C(NCc1ccccc1Cl)c1cccc(OC2CCN(C(=O)C3CC3)CC2)c1,-4%,?,?,16µM*,6.5µM*,-8%
O=C(CSc1nnc(C2CC2)n1CC1CCCO1)Nc1cccc(Cl)c1 (configuration not stated),-4%,i,-10%,-8%,i,4%
COc1ccc(C(=O)c2cn(Cc3cccc(C)c3)c3cc4c(cc3c2=O)OCCO4)cc1OC,/,i,21µM*,?,i,/
CC1(C)Cc2cccc(OCC(=O)N3CCN(c4ccccc4F)CC3)c2O1,0%,i,?,?,i,-6%
Cc1cc(C)c(NC(=O)Cn2c(=O)n(Cc3ccc4c(c3)OCO4)c(=O)c3ccc(C(=O)NC4CCCCC4)cc32)c(C)c1,/,i,5%,-3%,?,/
CC(=O)C(C(C)=O)C1(O)C(=O)c2ccccc2C1=O,1%,i,23µM*,26µM*,i,-12%
COc1ccc(C(=O)Nc2ccc(N3CCN(C(=O)c4ccccc4)CC3)cc2)cc1[N+](=O)[O-],-16%,i,?,15µM*,?,-8%
COc1ccccc1C1=CC(=O)CC(C)(C)C1=O,2%,i,-2%,0%,i,28%
CCCCNc1c(-c2ccc(-c3cccc(Cl)c3)cc2)nc2ccc(Cl)cn12,19%,i,?,?,i,11%

# Screening results as filed in PubChem.
